In PubChem BioAssay (NCI) one finds growth data, which are given here for 38 compounds.

This is part of a sample that, as a whole, favours compounds with a hit. Of some 83,000 tested, about 20% had one in any assay.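 Results are percent growth after 48 hours of single-concentration exposure. 100 means growth as in untreated cells, lower positive values show inhibition; negative values down to -100 show cell death.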 Values without a mark were called inactive. The source made the active and inactive calls. How the source made its calls: active means growth percent below 10; inactive means the rest.

For one assay, the system named is OVCAR-3 ovarian. The assay is described as follows: NCI-60 one-dose screen, 48 h (100 = growth as untreated, 0 = no growth, -100 = all killed). Conditions: 10 µM unless noted.
For `COC(=O)c1c2c(c(C)[n+]([O-])c1C)C(=O)C=C(NCc1cccc(Cl)c1)C2=O`, the growth is -35.7% (active).
On the same count and under the same terms, the same measure for `COc1ccc(-c2[nH]ncc2Nc2cc(OC)c(OC)c(OC)c2)cc1`: 5.17% (active); for `COc1ccc(-c2nc(Nc3ccc(F)cc3)nc(Nc3ccc4c(c3)nc(C)n4Cc3ccccc3)n2)cc1`: 50.5%; for `O=C(N/N=C(\CS(=O)(=O)c1ccccc1)c1cc2ccccc2oc1=O)c1ccccc1`: 111%.
The same measure, in the same setting: as for `COc1ccc(C(=O)C2=CC(=O)C(=O)C2)cc1OC`, the figure is 108%; as for `COc1ccc(C(=O)COc2cccc(/C=C3\CSc4ccc(C)cc4C3=O)c2)cc1`, 97.5%; as for `Cc1ccc(S(=O)(=O)N2C/C(=C\c3cc(F)cc(F)c3)C(=O)/C(=C/c3cc(F)cc(F)c3)C2)cc1`, -82.9% (active).
On the same count and under the same terms, as for `Nc1nc(N)c(N=Nc2c(Br)cc(S(N)(=O)=O)cc2Br)c(N)n1`, the figure is 73.1%; as for `Cc1ccc(-c2c3c(N)c4c(nc3nc3c2c(C)nn3-c2ccccc2)CCCC4)cc1`, 116%; as for `COc1cc(-c2nc3ccccc3o2)cc(CN2CCN(c3ccccc3)CC2)c1O`, 63.7%.
On to `Cc1cccc2c(=O)c3c(sc12)c(NCCNCCO)nc1ccccc13`, for which the growth is 45.1%.
On the same count and under the same terms, as for `Nc1nc2c(s1)CCc1c-2c(Br)n(Cc2ccccc2)c1Br`, the figure is 52.5%; as for `COC(=O)c1c2c(c(C)[n+]([O-])c1C)C(=O)C=C(NCc1cccc(OC)c1)C2=O`, -51% (active).
For the compound `COc1ccc(-c2csc3c2-n2cccc2C3=O)cc1O`, the growth is -38.7% (active).
Take `COc1ccc(-c2c(-c3cc4c(c(OC)c3OC)OCO4)noc2N)cc1`: the growth is -38.1% (active).
Same read-out and setting: as for `O=C(N/N=C(\CS(=O)(=O)c1ccccc1)c1cc2cc(Br)ccc2oc1=O)c1ccccc1`, the figure is 108%; as for `Cn1c(=O)c2c(-c3ccccc3F)n(-c3ccc4c(c3)OCO4)cc2n(C)c1=O`, 114%; as for `CN(C)C(=S)SCN1C(=O)c2ccc([N+](=O)[O-])cc2S1(=O)=O`, 99.3%.
For `Cc1nn(-c2ccccc2)c2nc3nc4c(c(N)c3c(-c3ccc(Cl)cc3)c12)CCCC4`, the growth was 114%.
`COc1cc(CNCCN2C(=O)c3ccc4c5c(ccc(c35)C2=O)C(=O)N(CCNCc2cc(OC)c(OC)c(OC)c2)C4=O)cc(OC)c1OC`: the growth is -99.1% (active).
For `O=C(O)c1ccccc1Oc1cc(-c2ccco2)nc(OCCBr)n1`, the growth was 105%.
On the same count and under the same terms, the same measure for `COc1cc(-c2ccc3cc(OC)c(OC)c(OC)c3c2)cc(OC)c1OC`: 78.9%; for `COc1cccc(-c2ccc3c(c2)C2CCN(Cc4ccccc4)C3C2)c1` (stereo not drawn): 72.2%.
Still for that read-out and setting: as for `COc1ccc(OC2=CC(=O)c3ccc(C)nc3C2=O)cc1`, the figure is 72.3%.
Same read-out and setting: the same measure for `CC(=O)OC[C@]1(C)C=C2C(=O)[C@](C)(O)C3(CC3)C(C)=C2[C@H]1OC(C)=O`: 94.9%.

The next assay deals with HS 578T breast. Described as above. Conditions: 10 µM unless noted.
Turning to `O=c1oc2ccccc2cc1-c1csc(N=Nc2c(O)[nH]c3ccc(Cl)cc23)n1`, the growth is 105%.
Turning to `COc1cc2nc(SCc3cc(OC)c(OC)c(OC)c3)n(-c3ccccc3OC)c(=O)c2cc1OC`, the growth was 60.8%.
Turning to `COc1ccc(-c2nc3sccn3c2/C=C/C(=O)c2cc(OC)c(OC)c(OC)c2)cc1OC`, the growth was 3.84% (active).
The same measure, in the same setting: as for `COC(=O)c1c2c(c(C)[n+]([O-])c1C)C(=O)C=C(NCc1ccc(F)c(Cl)c1)C2=O`, the figure is -24.2% (active).
The same measure, in the same setting: as for `O=C(N/N=C/c1ccc(F)cc1)c1[nH]c2ccc(I)cc2c1-c1ccccc1`, the figure is 51.8%; as for `Cc1nc2cc(Nc3nc(Nc4ccc(F)cc4)nc(N4CCCC4)n3)ccc2n1Cc1ccccc1`, 30.6%; as for `COc1cc2oc(-c3ccc(O)cc3)cc(=O)c2c(O)c1I`, 103%.
Same read-out and setting: the same measure for `COC(=O)c1c2c(c(C)[n+]([O-])c1C)C(=O)C=C(NCc1ccc(Cl)cc1)C2=O`: -19% (active); for `Cc1nc2cc(Nc3nc(Nc4ccc(F)cc4)nc(N4CCN(C)CC4)n3)ccc2n1Cc1ccccc1`: -19.4% (active); for `COc1ccc(OC)c2ncccc12`: 107%.
For `O=C(COc1cccc(/C=C2\COc3ccccc3C2=O)c1)c1ccccc1`, the growth was -28.2% (active).
On the same count and under the same terms, as for `O=C1c2c(c3c4cc(Br)ccc4[nH]c3c3ccc4ccccc4c23)C(=O)N1O`, the figure is 117%.
Same read-out and setting: the same measure for `C=CC[P+](c1ccccc1)(c1ccccc1)c1ccccc1`: 79.4%.
Take `COC(=O)c1c2c(c(C)[n+]([O-])c1C)C(=O)C=C(NCc1cccc(Cl)c1)C2=O`: the growth is -23.2% (active).
Still for that read-out and setting: the same measure for `COc1ccc(-c2[nH]ncc2Nc2cc(OC)c(OC)c(OC)c2)cc1`: 49.8%; for `COc1ccc(-c2nc(Nc3ccc(F)cc3)nc(Nc3ccc4c(c3)nc(C)n4Cc3ccccc3)n2)cc1`: 54.5%.
Same read-out and setting: the same measure for `O=C(N/N=C(\CS(=O)(=O)c1ccccc1)c1cc2ccccc2oc1=O)c1ccccc1`: 106%; for `COc1ccc(C(=O)C2=CC(=O)C(=O)C2)cc1OC`: 110%.
Same read-out and setting: as for `COc1ccc(C(=O)COc2cccc(/C=C3\CSc4ccc(C)cc4C3=O)c2)cc1`, the figure is 110%; as for `Cc1ccc(S(=O)(=O)N2C/C(=C\c3cc(F)cc(F)c3)C(=O)/C(=C/c3cc(F)cc(F)c3)C2)cc1`, 11.3%.
As for `Nc1nc(N)c(N=Nc2c(Br)cc(S(N)(=O)=O)cc2Br)c(N)n1`, the growth is 95.1%.
Same read-out and setting: the same measure for `Cc1ccc(-c2c3c(N)c4c(nc3nc3c2c(C)nn3-c2ccccc2)CCCC4)cc1`: 105%.
In the case of `COc1cc(-c2nc3ccccc3o2)cc(CN2CCN(c3ccccc3)CC2)c1O`, the growth is 110%.
The same measure, in the same setting: the same measure for `Cc1cccc2c(=O)c3c(sc12)c(NCCNCCO)nc1ccccc13`: 54.5%.
Still for that read-out and setting: the same measure for `Nc1nc2c(s1)CCc1c-2c(Br)n(Cc2ccccc2)c1Br`: 96.9%.
For `COC(=O)c1c2c(c(C)[n+]([O-])c1C)C(=O)C=C(NCc1cccc(OC)c1)C2=O`, the growth is -22.2% (active).
`COc1ccc(-c2csc3c2-n2cccc2C3=O)cc1O`: the growth was 32.7%.
The same measure, in the same setting: the same measure for `COc1ccc(-c2c(-c3cc4c(c(OC)c3OC)OCO4)noc2N)cc1`: 16%.
Still for that read-out and setting: as for `O=C(N/N=C(\CS(=O)(=O)c1ccccc1)c1cc2cc(Br)ccc2oc1=O)c1ccccc1`, the figure is 99.4%; as for `Cn1c(=O)c2c(-c3ccccc3F)n(-c3ccc4c(c3)OCO4)cc2n(C)c1=O`, 88.2%.
Same read-out and setting: the same measure for `CN(C)C(=S)SCN1C(=O)c2ccc([N+](=O)[O-])cc2S1(=O)=O`: 93%; for `Cc1nn(-c2ccccc2)c2nc3nc4c(c(N)c3c(-c3ccc(Cl)cc3)c12)CCCC4`: 105%.
Consider `COc1cc(CNCCN2C(=O)c3ccc4c5c(ccc(c35)C2=O)C(=O)N(CCNCc2cc(OC)c(OC)c(OC)c2)C4=O)cc(OC)c1OC`, for which the growth is -60.7% (active).
As to `O=C(O)c1ccccc1Oc1cc(-c2ccco2)nc(OCCBr)n1`, the growth was 98.1%.
Still for that read-out and setting: the same measure for `COc1cc(-c2ccc3cc(OC)c(OC)c(OC)c3c2)cc(OC)c1OC`: 69.1%; for `COc1cccc(-c2ccc3c(c2)C2CCN(Cc4ccccc4)C3C2)c1` (stereo not drawn): 90%; for `COc1ccc(OC2=CC(=O)c3ccc(C)nc3C2=O)cc1`: 83.2%.
Still for that read-out and setting: the same measure for `CC(=O)OC[C@]1(C)C=C2C(=O)[C@](C)(O)C3(CC3)C(C)=C2[C@H]1OC(C)=O`: 96%.
